Most compounds without a hit are left out; they make up all but 17% or so of the library.
ATXN viability = reduces viability in counter-screen for ATXN expression inhibitors; S2 cells (HEK-293 line with an ATXN2-luciferase reporter) viability, CellTiter-Fluor protease fluorescence, 24 h; Potency, µM (series often up to 56.7 µM), most hits filed as cytotoxic; actives 0.49% (n = 400,000); AID 651635; further: nearly all actives have a fitted effect of over 40% in size
TDP1 cell CPT = growth inhibition of DT40 Tdp1-/-;hTDP1 cells with camptothecin (screen for TDP1 inhibitors); actives 12% (n = 420,000); chicken DT40 Tdp1-/-;hTDP1 cells + 20 nM CPT, ATP luminescence, 48 h; Potency, µM (titrated, usually from 46.2 µM), for the others: at the top dose activity change, negative = growth inhibition, actives largely listed as inhibitors; further: on the % scale 0 is the no-effect control and ±100 the full control effect; nearly all actives have a fitted effect of over 55% in size
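Chicken DT40 Tdp1-/- cells stably complemented with human TDP1 were seeded at 400 cells/well in medium containing 20 nM camptothecin, exposed to pin-transferred compounds, and grown at 37 °C for at least 48 hr. Viability was read as ATP luminescence.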
HepG2 viability = kills HepG2 cells in TGF-b inhibitor counter-screen; Potency, µM (highest dose often 46.1 µM), inactives show at the highest dose activity change, negative = cytotoxicity, hits mostly cytotoxic; AID 588856; HepG2 CAGA-GFP viability, ATP luminescence, 18 h; actives 0.76% (n = 410,000)
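HepG2 CAGA-GFP cells (1000/well, DMEM with 1% FBS) received compound, then TGF-beta at 500 pg/mL final, and were incubated 18 hours at 37 degrees C. Viability was read by CellTiter-Glo luminescence. Media-only wells were set as complete cell-killing and DMSO as no toxicity.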
ATXN2 expr inh = reduces ATXN2 reporter expression in HEK-293 cells; HEK-293 ATXN2-luciferase reporter, luminescence, 24 h; Potency, µM (doses to about 57 µM), without a hit: at the highest dose activity change, negative = inhibition, usual class: inhibitors; actives 0.72% (n = 360,000); AID 1745845; further: on the % scale 0 is the no-effect control and ±100 the full control effect; nearly all actives have a fitted effect of over 55% in size
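qHTS (up to 57 uM final) was run with 24 h compound exposure of reporter cells at 37 °C. Each well was multiplexed: SteadyGlo luminescence measured ATXN2-luciferase expression after a fluorogenic Gly-Phe-AFC viability readout (25 uM final).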
TGFb SMAD3 inh = blocks TGF-b signaling; HepG2 CAGA-GFP TGF-b/SMAD3 reporter, GFP fluorescence, 18 h; TGF-beta stimulated, 500 pg/mL final; Potency, µM (highest dose often 46.1 µM), inactives show top-dose activity, negative = inhibition, most hits filed as inhibitors; actives 1.2% (n = 410,000); AID 588855; further: on the % scale 0 is the no-effect control and ±100 the full control effect; nearly all actives have a fitted effect of over 65% in size
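Using HEPG2 CAGA-GFP reporter cells at 1000 cells/well, we pinned test compounds, stimulated with recombinant TGF-beta (500 pg/mL final) and measured total well GFP after 18 h.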
TDP1 cell noCPT = qHTS for Inhibitors of human tyrosyl-DNA phosphodiesterase 1 (TDP1): qHTS in cells in absence of CPT; AID 686978, 2013; actives 15% (n = 420,000); Potency, µM (top dose mostly 46.2 µM), for inactives: at the top dose activity change, negative = growth inhibition, hits mostly inhibitors; DT40 Tdp1-/- hTDP1 cells, no CPT, ATP luminescence, 48 h; further: on the % scale 0 is the no-effect control and ±100 the full control effect; nearly all actives have a fitted effect of over 55% in size
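DT40 Tdp1-/-;hTDP1 cells, no CPT (DMSO vehicle only), 400 cells/well; compounds pin-transferred; ≥48 hr, 37 °C; CellTiter-Glo 30 min RT dark, luminescence read.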
* = called active by the depositor; i = inactive; ? = inconclusive; / = no result shown; ! = not confirmed by another sample; [ ] = another dose, or the depositor's remark. The call rests on the fitted dose curve; in most records, active means well fitted curve in the direction sought with a large enough effect; inconclusive means small, poorly fitted or top-dose-only effect, or another doubt; inactive means no such curve, though single readings can be large; an effect the other way counts as inactive or inconclusive. Potency means the concentration at half of the fitted maximal effect.

SMILES	ATXN viability	TDP1 cell CPT	HepG2 viability	ATXN2 expr inh	TGFb SMAD3 inh	TDP1 cell noCPT
CC(c1ccc(F)cc1)n1c(-c2cccs2)n[nH]c1=S (stereo unspecified)	i	2%	25%	-18%	?	1%
COc1ccc2cnn(CCOc3cc(C)ccc3C(C)C)c(=O)c2c1OC	i	16µM*	-10%	4%	?	16µM*
CCN1C(=O)[C@H]2[C@@H](c3ccc(-c4ccc(Cl)c(Cl)c4)cc3)N3CCCC[C@@]3(C(=O)OC)[C@H]2C1=O	i	10µM*	2%	?	4%	6.5µM*
CCC(=O)NS(=O)(=O)c1ccc(-c2c(-c3ccccc3)noc2C)cc1	i	-1%	/	/	/	-20%
Cc1cccc(Cn2c(=O)n(-c3ccc(CC(=O)NCc4ccco4)cc3)c(=O)c3sccc32)c1	i	26µM*	-33%	-23%	?	15µM*
CC1(C)N=C(SCC(=O)Nc2ccccc2)C(c2ccc(Cl)cc2)=N1	?	23µM*	-8%	?	-30%	15µM*
COc1cccc(CNC(=O)CSc2ncc3c(n2)-c2cc(Cl)ccc2N(C)S3(=O)=O)c1	i	21µM*	-6%	-6%	1%	?
O=C(N=C1SC2CS(=O)(=O)CC2N1c1cccc(Cl)c1)C1CCCO1 (stereo unspecified)	i	16%	2%	1%	-2%	15%
CCOC(=O)c1sc(NC(=O)c2cccc(S(=O)(=O)N3CCN(C)CC3)c2)cc1C	i	-28%	-21%	-30%	-8%	?
CSc1ccccc1NC(=O)CN(C)CC(=O)Nc1cc(C)ccc1C	i	-4%	3%	-9%	1%	21µM*
CCCCn1c(SCc2nc3ccccc3s2)nc2cc(S(N)(=O)=O)ccc21	?	16µM*	-28%	-12%	?	16µM*
CC(C)N(Cc1ccccc1)C(=O)COC(=O)C1CCN(S(=O)(=O)c2ccc3c(c2)OCCO3)CC1	i	-25%	-7%	2%	-3%	-11%
CCS(=O)(=O)N1CC(CC#N)(n2cc(-c3ncnc4[nH]ccc34)cn2)C1	/	/	/	15%	/	/
Cc1nn2c(=O)cc(COC(=O)c3ccc(NC(=O)COc4ccccc4F)cc3)nc2s1	/	5.8µM*	-23%	/	-17%	5.2µM*
CC(C)Nc1nc(-c2ccccc2F)c2sc(-c3ccccc3)cc2n1	i	?	-18%	6%	22%	?
CC(=O)O[C@H]1[C@H](C)OC=C[C@@H]1OC(C)=O	i	?	4%	11%	-26%	16µM*
Cc1cccc(NC(=O)c2nc[nH]c2C(=O)N[C@@H](Cc2ccccc2)C(=O)OC(C)(C)C)c1	/	?	-62%	?	?	?
CCOC(=O)c1ccc(N2C(=O)c3n[nH]c(-c4cccs4)c3C2c2ccc(CC)cc2)cc1 (stereo unspecified)	/	15µM*	-89%	/	0.89µM*	12µM*
CCC(C)(C)c1ccc(OCCN2C(=O)NC(C)(C)C2=O)cc1	/	?	-39%	/	22%	?
COc1ccc([C@@H]2C[C@H]3[C@@H](CN2S(=O)(=O)c2ccccc2)C(=O)C[C@@H](c2ccc(C)cc2)N3S(=O)(=O)c2ccc(C)cc2)cc1	?	-1%	-6%	10%	-2%	?
COc1ccc(C(=O)NCc2nnc(SCC(=O)Nc3ccc(F)cc3)n2-c2ccccc2)cc1	i	?	2%	?	-24%	?
COc1ccccc1N(CC(=O)NCCSCc1ccc(C)cc1)S(=O)(=O)c1ccccc1	i	?	-18%	?	-16%	?
CCOC(=O)c1c(NC(C)=O)c2c3c(sc2n1Cc1nc(-c2cccc(C)c2)oc1C)CCCC3	/	3.7µM*	3%	/	/	?
COc1ccc(S(=O)(=O)N2c3ccccc3OCC2C)cc1 (stereo unspecified)	?	0.58µM*	-2%	?	?	0.82µM*
C/C=C/c1cnc2c(c1)C(=O)N([C@@H](C)CO)C[C@H](C)[C@@H](CN(C)S(=O)(=O)c1ccc(C)cc1)O2	i	23µM*	1%	-8%	-3%	23µM*
SMILES	ATXN viability	TDP1 cell CPT	HepG2 viability	ATXN2 expr inh	TGFb SMAD3 inh	TDP1 cell noCPT
COc1cccc(C(=O)NC(=S)Nc2ccc(N(C)C)cc2)c1	i	?	-35%	48%	-42%	?
Cc1ccc(-n2ncc(C(=O)NCc3ccccc3)c2C2CCN(C(=O)OC(C)(C)C)CC2)cc1	/	21µM*	-31%	/	?	?
O=C(c1ccco1)N1CCNCC1	i	/	/	-1%	/	/
O=C(Nc1cccnc1)c1ccc(Oc2ccccc2)cc1	i	23µM*	-43%	72%	0%	?
Cc1ccc(OCc2ccc(C(=O)NN)o2)c([N+](=O)[O-])c1	?	-3%	-78%	/	?	-1%
CCCC(=O)NC(c1ccc(C)cc1)c1ccc2cccnc2c1O (stereo unspecified)	i	2.3µM*	-18%	?	?	1.2µM*
Cc1cc(C)c(S(=O)(=O)Nc2ccccc2C(=O)N2CCCC2)c(C)c1	i	?	-2%	-9%	36%	?
Nc1cc2c3c(cccc3c1)C(=O)N(CCN1CCCC1)C2=O	?	0.73µM*	-15%	?	?	1.2µM*
Cc1ccc2cc(CN(Cc3ccco3)C(=O)c3ccco3)c3nnnn3c2c1	i	?	-8%	-10%	7%	?
CC(C)c1cc(/C=C(\C#N)C(=O)NCCCc2ccccc2)cc(C(C)C)c1O	/	21µM*	/	/	/	21µM*
O=S(=O)(c1ccccc1)N(CC1CO1)c1cccc2ccccc12 (stereo unspecified)	i	21µM*	-23%	-18%	-14%	23µM*
CC(=O)NCCNc1nc(NC(C)C)nc2ccsc12	i	5%	1%	10%	-6%	4%

Source: PubChem
